Pf Dd2 inh: inhibitors of Plasmodium falciparum Dd2 growth. Potency, µM (top dose mostly 28.9 µM), hits mostly inhibitors. 4.3% of 120,000 active. P. falciparum Dd2 growth, SYBR Green, 72 h; active = well fitted inhibition curve with a large enough effect; also: nearly all actives have a fitted effect of over 65% in size
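Infected erythrocytes (Dd2, 0.3% parasitemia, 2.5% hematocrit final) are added to compound in RPMI-1640/Albumax II medium, grown 72 h at 37C in low oxygen, then lysed with saponin/Triton-X containing SYBR Green and read by fluorescence.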
Of the large screens only hits and unclear results are named; the others gave an inactive call. The entries come from a sample that favours hits as a whole.

O=C(CN1C(=O)NC2(CCCCC2)C1=O)Nc1ccc2c(c1)OCO2	none
Cc1oc2c(c1C(=O)NCc1cccnc1)CN(Cc1ccc(F)cc1)CC2	none
COc1ccc(N(C)C(=O)c2cc3c(s2)-c2ccccc2OC3)cc1	none
COc1ccc(OC)c(NC(=O)C2Cn3cccc3C(=O)N2)c1 (configuration not stated)	none
COc1ccc(Cn2c(C3CCN(C(=O)c4sccc4C)CC3)n[nH]c2=O)cc1	none
CNc1cc(C2CC(NS(=O)(=O)c3ccc(Cl)s3)C2)nc(N)n1 (configuration not stated)	Pf Dd2 inh 7.9µM
Cc1cc(OC2CN(Cc3ccc(F)cc3)C2)ccc1F	none
COc1ccc(F)cc1-c1ccccc1CN	Pf Dd2 inh 10µM
COC1CN(c2cccc(F)c2)C12CCN(C(=O)NC1CCCCC1)CC2 (configuration not stated)	Pf Dd2 inh 6.3µM
c1ccc2sc([C@H]3CCN(Cc4ccc5c(c4)OCO5)C3)nc2c1	none
O=C1COc2ccc(-c3ccncc3)nc2CN1Cc1ccccc1	none
CCOc1ccc(C2C(C(=O)Nc3ccccc3)=C(C)Nc3nc(-c4ccccc4Cl)nn32)cc1OC (configuration not stated)	Pf Dd2 inh 8.9µM
CC(=O)Nc1ccc(C(=O)N2C3CCC2CN(C(C)C)C3)cc1	none
CCC(C)NC(=O)N1CC(n2cc(C(=O)N3CCOCC3)nn2)C1 (configuration not stated)	none
O=C(c1cnc(-c2cccs2)nc1)N1CCN(CCO)CC(O)C1 (configuration not stated)	none
Cc1ccc(NC(=O)N[C@@H]2C=C(C(=O)NCC(N)=O)C[C@@H](O)[C@@H]2O)cc1	none
O=C(Cn1cc(C(=O)c2ccco2)c2ccccc21)Nc1ccccc1Cl	none
COc1ccc(-c2cc(-c3cccnc3)c3cncn3c2)cn1	none
CCCCN(CC)CCCNC(=O)c1cc2c(=O)oc3ccc(C)cc3c2s1	none
CCOc1cc(=O)n2c(c1C(=O)Nc1ccc(C(N)=O)cc1)CCCC2	none
COc1ccc(C(=O)N2CC[C@H]3C(=O)NCCCCCCN(Cc4ccncc4)[C@@H]3C2)cc1F	none
CN1C[C@@H](NC(=O)COc2ccccc2)C[C@H]1c1nc(-c2cccnc2)no1	none
CC(C)(C)OC(=O)N1CCC(c2c(C(=O)O)cnn2-c2ccc(F)cc2F)CC1	none
COC(=O)[C@@H]1Cc2ncn(C(C)C)c2CN1C(=O)c1ccc(OC)cc1	none
Cc1ccccc1-c1nc(-c2c(C)noc2C)cc2cc(CO)oc12	none
CC(C)CCN1CCC(N2CCN(S(=O)(=O)c3cc(F)cc(F)c3)CC2)C1=O (configuration not stated)	none
COc1cccc(C(CC(=O)NCCc2ccc(OC)c(OC)c2)c2c[nH]c3ccccc23)c1 (configuration not stated)	none
CCOC(=O)c1ccc(NC(=O)CSc2nnc3c4ccccc4n(CC)c3n2)cc1	none
CCNC(=O)N1CCc2cc(OC)c(OC)cc2C1CNC(=O)C1CC1 (configuration not stated)	none
Cc1cnn(CCC(=O)N2CCC(Oc3ccccc3)(C(=O)O)CC2)c1	none
CCCOC(=O)c1c(NC(=O)c2nc3ncccn3n2)sc(C(=O)OCC)c1C	Pf Dd2 inh 2.8µM
Cc1ccc(C)c(NC(=O)CSc2nccn2-c2cccc(C)c2C)c1	Pf Dd2 inh 3.5µM
Cc1ccc(CN2CCc3nc(N(C)Cc4cccnc4)[nH]c(=O)c3CC2)o1	none
COc1ccc(NC(=O)C2CCN(c3cc(C(F)(F)F)ncn3)CC2)cc1OC	Pf Dd2 inh 11µM
COc1ccc(NC(=O)CC2CCCN(c3cnn(CC4CC4)c(=O)c3)C2)cc1 (configuration not stated)	none
Cc1ccc2c(c1)-c1c(c(C(=O)N3CCN(c4cc(Cl)ccc4C)CC3)nn1C)CS2	Pf Dd2 inh 10µM
COc1ccc2[nH]c3c(c2c1)CCNC31CCN(C(=O)C2CCN2C2CCCCC2)CC1 (configuration not stated)	Pf Dd2 inh 13µM
COC(=O)CN1C(=O)[C@@H]2C[C@@H](O)CN2C2(CN(C3CCN(C(C)=O)CC3)C2)C1=O	none
COc1ccccc1C(=O)N(Cc1ccco1)Cc1ccccc1F	none
CCS(=O)(=O)N1CCOc2ccc(CN3CCc4ccccc4C3)cc2C1	none
COc1c(Cl)cc(Cl)cc1/C=C(\C#N)c1nc2ccccc2[nH]1	Pf Dd2 inh 5.6µM
Cc1cnc(C2CCOCC2)n1CC1CCN(S(=O)(=O)c2cccnc2)CC1	none
Cc1ccc(Cl)cc1NC(=O)CN1C(=O)NC2(CCCCC2)C1=O	none
Cc1cc(C)c(S(=O)(=O)NCCn2c(C)cnc2C2CC2)cc1C	Pf Dd2 inh 11.2µM
CCc1cc(=O)n(CC(=O)Nc2ccc(C)c(Cl)c2)c(N2CCOCC2)n1	none
COCc1cc(C[C@@H]2CC[C@H](O)[C@@H](CNC3CCN(C)CC3)O2)no1	none
CN(CCCN1CCOCC1)Cc1nc(-c2cccs2)no1	none
Cc1c(C(=O)N(Cc2cccc(OCC3CCOC3)c2)Cc2ccccn2)[nH]c2ccc(Cl)cc12 (configuration not stated)	none
CCCN(C(=O)c1cc2c(=O)[nH]c3ccc(C)cc3c2s1)c1ccc(CC)cc1	none
O=C1COc2ccc(OCc3cccnc3)nc2CN1Cc1ccccc1F	none
CCCn1c2ccc(F)cc2c2nnc(SCCN3CCCCC3)nc21	Pf Dd2 inh 7.9µM
Cc1ccc2c(c1)-c1cc(C)nn1C(c1cc(Br)ccc1O)N2 (configuration not stated)	Pf Dd2 inh 13µM
CCCNC(=O)[C@@H]1Cc2cn(Cc3nccn3C)c3cccc(c23)[C@H](CC(C)C)N1	Pf Dd2 inh 10µM
Cc1cc2nc3n(c(=O)c2n1CC(=O)N1CCCc2ccccc21)CCCCC3	none
COCCC(=O)N1CCCCCNC(=O)[C@@H]2CCCC[C@@H]21	none
CN(C)C(=O)N1CCC2(C1)C(=O)N(CCc1ccccc1)c1ccccc12 (configuration not stated)	none
Cc1cn2nnc(C(=O)NC3CCN(Cc4ccccc4)CC3)c2c(=O)[nH]1	none
Cc1ccc([S+](=O)([O-])N2CCC3OCCN(C(C)C)C(=O)C3C2)cc1 (configuration not stated)	none
Cn1c(Cn2cccn2)nnc1C1CCCN(Cc2nc(C(N)=O)no2)C1 (configuration not stated)	none
CCNC(=O)[C@@H]1C[C@H](NC(C)=O)CN1Cc1ccc(OC2CCCC2)cc1	none
CCOC(=O)c1ccc(CNC(=O)N2CCC3(CC2)CC(OCC)CCO3)cc1 (configuration not stated)	none
CCc1noc(-c2cn(C3CCN(C(=O)c4cc(C5CC5)[nH]n4)C3)nn2)n1 (configuration not stated)	none
COCCN1CCC(N2CCN(S(=O)(=O)c3ccc(F)cc3F)CC2)C1=O (configuration not stated)	none
O=C(NC1CCCCC1)N[C@H]1CCN2C(=O)c3cc(-c4ccccc4)ccc3NC(=O)[C@H]12	none
COCC1CN(S(=O)(=O)c2ccc(C#N)cc2)CC12CCNCC2 (configuration not stated)	none
CCc1noc(-c2cccn3c(CNC(=O)CCc4cccc(OC)c4)nnc23)n1	none
CC1CCN(C(=O)C[C@@H]2c3nc(NC(=O)c4ccco4)sc3C[C@@H]3[C@](C)(CO)[C@H](O)CC[C@]32C)CC1	none
